Usually inhibition stands for the drop in the measured response relative to a control, in per cent.

The campaign covered roughly 1,300 compounds. About 750 (58%) were called active. This is one part of the list. A number with no mark means an inactive call. Residues, ends and D or L forms follow the SMILES beside them. *: point of attachment. Cbz = O=C(OCc1ccccc1)*

In the test the target is Sulfhydryl oxidase 1 (Homo sapiens) (UniProt O00391). Put plainly: QSOX1 enzyme inhibitors, primary screen, biochemical, ROS-Glo H2O2 luminescence, HTS (AID 1347418). The conditions noted are these: recombinant QSOX1, ROS-Glo H2O2 luminescence; at 12.5 µM; active compounds read high; active = any value above zero.
Chain of Sulfhydryl oxidase 1 (Homo sapiens) (O00391 whole entry, looked up): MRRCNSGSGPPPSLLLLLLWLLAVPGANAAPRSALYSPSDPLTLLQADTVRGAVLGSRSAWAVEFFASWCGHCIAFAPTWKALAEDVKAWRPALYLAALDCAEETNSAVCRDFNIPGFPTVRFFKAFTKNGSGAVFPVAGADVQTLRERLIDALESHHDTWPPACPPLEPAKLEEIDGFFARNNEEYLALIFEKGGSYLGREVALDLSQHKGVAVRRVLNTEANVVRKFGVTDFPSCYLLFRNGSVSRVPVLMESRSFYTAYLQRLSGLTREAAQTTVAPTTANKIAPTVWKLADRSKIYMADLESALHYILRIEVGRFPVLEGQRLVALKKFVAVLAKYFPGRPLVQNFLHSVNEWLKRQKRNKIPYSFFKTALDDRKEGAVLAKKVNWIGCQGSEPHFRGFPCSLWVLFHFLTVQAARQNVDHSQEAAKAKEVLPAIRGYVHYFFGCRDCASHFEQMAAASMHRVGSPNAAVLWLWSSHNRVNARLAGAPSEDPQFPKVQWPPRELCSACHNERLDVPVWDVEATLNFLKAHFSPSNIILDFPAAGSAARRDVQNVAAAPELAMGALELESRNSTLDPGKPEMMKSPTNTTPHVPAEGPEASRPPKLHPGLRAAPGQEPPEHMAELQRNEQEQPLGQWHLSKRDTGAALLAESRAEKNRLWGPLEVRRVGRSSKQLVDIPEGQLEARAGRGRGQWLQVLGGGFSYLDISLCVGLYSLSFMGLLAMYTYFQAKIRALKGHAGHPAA
As for `CN(C)c1ccc(/C=C2\C(=O)Nc3ccccc32)cc1`, the inhibition is 42.8% (active). For `CC(=O)[C@@]1(O)CC[C@H]2[C@@H]3CCC4=CC(=O)CC[C@]4(C)[C@H]3CC[C@@]21C` the value was -1%. Next, `Cc1ccc(O)c(N=Nc2ccccc2)n1`: 67.9% (active); `CC(=O)OCC(=O)[C@@]1(O)CC[C@H]2[C@@H]3CCC4=CC(=O)CC[C@]4(C)[C@H]3C(=O)C[C@@]21C`: -7.3%.

On to `C#C[C@]1(O)CC[C@H]2[C@@H]3CCC4=Cc5oncc5CC4(C)[C@H]3CCC21C` (stereo not given in full), for which the inhibition is 3.6% (active).

For the compound `C=CC(N)CCC(=O)O` (stereo not given), the inhibition was 0.6% (active). Take `O=C(O)c1cc([N+](=O)[O-])ccc1NCCCc1ccccc1`: the inhibition was 2.3% (active).

In the case of `CCn1nc(C(=O)O)c(=O)c2cc3c(cc21)OCO3`, the inhibition was 3.1% (active). For `N[C@H](C(=O)O)[C@H]1C[C@@H]1C(=O)O` the value was 0.2% (active); for `CCN(CC)CCNC(=O)c1cc(S(C)(=O)=O)ccc1OC`, -3.2%. Regarding `CNc1ncnc2c1ncn2[C@H]1C[C@H](OP(=O)(O)O)[C@@H](COP(=O)(O)O)O1`, the inhibition was -3.3%.

With `Oc1cc(O)cc(/C=C/c2ccc(O)c(O)c2)c1`, the inhibition was 44% (active). In the case of `Oc1ccccc1O`, the inhibition was 5.6% (active). For `CC(C)[C@H](NC(=O)OCc1ccccc1)C(=O)N[C@H](C=O)Cc1ccccc1` (Cbz-Val-Phe-aldehyde), the inhibition is -1.6%. As to `CCN(CC)CCCCCCCCOC(=O)c1cc(OC)c(OC)c(OC)c1`, the inhibition is 6.2% (active). In the case of `CC(C)N(CCC(=O)c1ccc2ccccc2c1)Cc1ccccc1`, the inhibition is -1.7%.

With `CCN1CCc2nc(N)oc2CC1`, the inhibition is 2.8% (active).

Turning to `O=Nc1c(-c2c(O)[nH]c3cc(Br)ccc23)[nH]c2ccccc12`, the inhibition is 27.6% (active). Take `OC[C@H]1NC[C@@H](O)[C@@H]1O`: the inhibition was 3.1% (active). For `O=c1cc(-c2ccccc2F)[nH]c2cc3c(cc12)OCO3` the value was 4.4% (active); for `C[C@@H](NCCc1ccc(O)cc1)[C@@H](O)c1ccc(O)cc1`, 3.9% (active). Next, `COc1cc2nc(N3CCN(C(=O)C4COc5ccccc5O4)CC3)nc(N)c2cc1OC` (stereo not given): 4.9% (active); `C[C@]12CC[C@@H]3c4ccc(O)cc4CC[C@H]3[C@@H]1CCC2=O`: -1.6%. Consider `CCCCCCCCCCCCCCCCCCNC(=O)OCC(COP(=O)([O-])OCC[n+]1ccsc1)OC` (stereo not given), for which the inhibition is -4.6%. For `CN(C)c1cc2c(Nc3ccc4c(cnn4Cc4ccccc4)c3)ncnc2cn1` the value was -0.7%. On to `O[Si](CCCN1CCCCC1)(c1ccc(F)cc1)C1CCCCC1` (stereo not given), for which the inhibition is -3.8%.

As to `Nc1ccn([C@@H]2O[C@H](CO)[C@@H](O)C2O)c(=O)n1` (stereo not given in full), the inhibition was 6% (active). Regarding `Cc1nc2c(OCc3ccccc3)cccn2c1CC#N`, the inhibition is -7.9%.

`CN(C)CCCN1c2ccccc2CCc2ccc(Cl)cc21`: the inhibition is 2.6% (active). Next, `COC1(C2=NCCN2)COc2ccccc2O1` (stereo not given): 3.2% (active); `CC1=C(CC(=O)O)c2cc(F)ccc2/C1=C\c1ccc(S(C)=O)cc1` (stereo not given): -0.4%. Consider `Oc1ccc(/C=C/c2cc(O)cc(O)c2)cc1`, for which the inhibition is 23.2% (active). For `COc1ccc(NC(=O)/C=C/c2ccc(Cl)cc2)cc1` the value was 12.1% (active); for `CCCNC(C)C(=O)Nc1ccccc1C` (stereo not given), -4.7%; for `CCN1CCCC1CNC(=O)c1cc(S(=O)(=O)CC)c(N)cc1OC` (stereo not given), -1%. Consider `O=c1cc(-c2ccccc2)[nH]c2nc(Cl)ccc12`, for which the inhibition is -0.2%. For `CC(O)C(O)[C@H]1CNc2nc(N)[nH]c(=O)c2N1` (stereo not given in full) the value was 1.5% (active).

`CN(C)CCC=C1c2ccccc2CCc2ccccc21`: the inhibition is -4.4%. For `Nc1nc2c(cnn2CCc2ccccc2)c2nc(-c3ccco3)nn12` the value was 1.8% (active). `CN(C(=O)CCCOc1ccc2[nH]c(=O)ccc2c1)C1CCCCC1`: the inhibition is -1.6%. With `C[C@]12C[C@H](O)[C@H]3[C@@H](CCC4=CC(=O)CC[C@@]43C)[C@@H]1CC[C@@H]2C(=O)CO`, the inhibition is 1% (active). For `CN(C)C(=O)n1nnnc1Cc1ccc(-c2ccccc2)cc1` the value was 5.2% (active); for `CCC1(O)CC2CN(CCc3c([nH]c4ccccc34)[C@@](C(=O)OC)(c3cc4c(cc3OC)N(C=O)C3[C@]45CCN4CC=C[C@@](CC)([C@@H](OC(C)=O)[C@]3(O)C(=O)OC)[C@H]45)C2)C1` (stereo not given in full), -0.2%; for `O=C(OCCN1CCOCC1)C1(c2ccccc2)CCCCC1`, 2.5% (active). For the compound `C[N+](C)(C)CCOP(=O)(O)OP(=O)([O-])OC[C@H]1O[C@@H](n2ccc(N)nc2=O)C(O)[C@H]1O` (stereo not given in full), the inhibition is -0.3%. Turning to `CN1CCC(=C2c3ccccc3CC(=O)c3sccc32)CC1`, the inhibition was 0.8% (active). Turning to `c1ccc(C(NCCNC(c2ccccc2)c2ccccc2)c2ccccc2)cc1`, the inhibition was 6% (active). Regarding `CC(=O)c1ccc(S(=O)(=O)NC(=O)NC2CCCCC2)cc1`, the inhibition is -5.7%. For the compound `NC(N)=Nc1nc(CSCC/C(N)=N/S(N)(=O)=O)cs1`, the inhibition was 0.1% (active). Next, `COc1ccccc1N1CCN(CCCCN2C(=O)c3ccccc3C2=O)CC1`: 3.6% (active); `CC(CN1c2ccccc2Sc2ccccc21)N(C)C` (stereo not given): 43.7% (active); `CC(=O)N[C@@H](CS)C(=O)O`: 1.8% (active). For `CN1CCN(CCCN2c3ccccc3Sc3ccc(C(F)(F)F)cc32)CC1` the value was 27.4% (active).

Take `NCCc1cnc[nH]1`: the inhibition is -5%.

As to `CCCCCCN(CCCCCC)C(=O)Cc1c(-c2ccc(F)cc2)[nH]c2ccccc12`, the inhibition is -2.9%. Next, `NC1CCN(O)C1=O` (stereo not given): 1.1% (active); `CC12C(=O)OC(=O)C1(C)C1CCC2O1` (stereo not given): -4%; `Cc1nc2sccn2c(=O)c1CCN1CCC(=C(c2ccc(F)cc2)c2ccc(F)cc2)CC1`: 1.1% (active). For `O=C(O)C1CCCNC1` (stereo not given) the value was 1% (active). For `CCCCOc1cc(CC2CNC(=O)N2)ccc1OC` (stereo not given) the value was -0.2%; for `CN(C)S(=O)(=O)c1ccc2c(c1)/C(=C/c1cc3c([nH]1)CCCC3)C(=O)N2`, -4.7%. For `O=C(O)c1cccnc1Nc1cccc(C(F)(F)F)c1`, the inhibition is 3.2% (active). As for `Cc1cccc(-c2[nH]c(C(C)(C)C)nc2-c2ccc3nccnc3c2)n1`, the inhibition is 6% (active).

Regarding `Nc1ncnc2c1ncn2[C@@H]1O[C@H](COP(=O)(O)OP(=O)(O)OP(=O)(O)OP(=O)(O)OC[C@@H]2O[C@H](n3cnc4c(N)ncnc43)C(O)[C@@H]2O)[C@H](O)C1O` (stereo not given in full), the inhibition was 3.7% (active). Next, `CNCC[C@H](Oc1ccc(C(F)(F)F)cc1)c1ccccc1`: 11.2% (active).

Source of the values: PubChem BioAssay AID1347418 (Sanford-Burnham Center for Chemical Genomics, 2020).
